Growth inhibition data for nine molecules are collected here from PubChem BioAssay (NCI).

A short description of assay [1]: NCI Yeast Anticancer Drug Screen. Data for the rad50 strain (AID 155).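 Note: 0% = growth of vehicle-only cultures of the same strain.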 Particulars: S. cerevisiae rad50 strain growth inhibition, stronger effect = higher value. In outline:
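Genetically altered yeast (DNA repair pathway); compound treatment; growth inhibition vs vehicle ctrl.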

Assay [2] is described as follows: NCI Yeast Anticancer Drug Screen. Data for the mec2-1 strain (AID 157). To be noted: S. cerevisiae mec2-1 strain, stronger effect = higher value. The procedure, abridged:
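Test agents were screened against the mec2-1 yeast strain, with defined DNA repair or cell cycle alteration. Growth was scored as inhibition against vehicle-only controls.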

A short description of assay [3]: NCI Yeast Anticancer Drug Screen. Data for the sgs1 mgt1 strain (AID 161).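 Note: 0% = growth of cultures given vehicle only.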 To be noted: S. cerevisiae sgs1 mgt1 strain, stronger effect = higher value. In outline:
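Mutant yeast exposed to compound; growth scored against vehicle-only wells.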

Assay [4] is described as follows: NCI Yeast Anticancer Drug Screen. Data for the cln2 rad14 strain (AID 165).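 Note: 0% = growth equal to vehicle treated cultures.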 To be noted: S. cerevisiae cln2 rad14 strain, stronger effect = higher value. In outline: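 Growth of compound-exposed yeast (cln2 rad14 genotype) measured and expressed as inhibition relative to vehicle.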
Assay [5] is described as follows: NCI Yeast Anticancer Drug Screen. Data for the bub3 strain (AID 167). Particulars: S. cerevisiae bub3 mutant strain, stronger effect = higher value. The procedure, abridged: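 Yeast carrying a defined mutation is treated with each compound, and growth is compared with that of vehicle-exposed cells to give inhibition.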
The nature of assay [6]: NCI Yeast Anticancer Drug Screen. Data for the mlh1 rad18 strain (AID 175). Particulars: S. cerevisiae mlh1 rad18 strain growth inhibition, stronger effect = higher value. The procedure, abridged:
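In this whole-cell yeast screen, a strain with altered DNA damage repair is challenged with compound, and its growth is measured against matched vehicle-treated controls.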

Setting [7] is: at 5.0 µM (retest, dose inferred, filed as 0.5).
The mark [8] stands for this setting: at 50.0 µM (retest, dose inferred, filed as 5.0).

Values joined by “and” are separate entries in the source; they are usually repeats but may differ in a detail not shown here. Equal values may be shown once. This is part of a sample that, as a whole, favours compounds with a hit. Of some 79,000 tested, about 15% had one in any assay. A number with no mark means an inactive call. Active and inactive are the calls of the source. Cut-off read from the data, not from the text of the source: active = growth inhibition above about 70%; inactive = the rest.

With `c1ccc2c(c1)[nH]c1c2cc[n+]2cc3c(cc12)CCCC3`, the growth inhibition in assay [1] (setting [7]) is 30% and 19%; in assay [1] (setting [8]) it was 79% (active) and 97% (active); in assay [1] (at 50.0 µM), 89.2% (active) and 91.5% (active); in assay [2] (setting [7]), 51% and 19%; in assay [2] (setting [8]), 85% (active) and 97% (active); in assay [2] (at 50.0 µM), 89.6% (active) and 91.6% (active). The growth inhibition in assay [3] (setting [7]) is 45% and 26%; in assay [3] (setting [8]), 97% (active) and 98% (active); in assay [3] (at 50.0 µM) it was 91.9% (active); in assay [4] (setting [7]), 55% and 26%; in assay [4] (setting [8]), 97% (active) and 89% (active); in assay [4] (at 50.0 µM), 83.2% (active). For the same molecule, the growth inhibition was 68% and 33% in assay [5] (setting [7]); 96% (active) and 98% (active) in assay [5] (setting [8]); 91.3% (active) in assay [5] (at 50.0 µM); 29% and 27% in assay [6] (setting [7]); 89% (active) and 98% (active) in assay [6] (setting [8]); 88.7% (active) and 86.2% (active) in assay [6] (at 50.0 µM).

As for `O=c1[nH]cc(Cn2cnc3ncccc3c2=O)c(=O)[nH]1`, the growth inhibition was -5% in assay [1] (setting [7]); -4% in assay [1] (setting [8]); 6.4% in assay [1] (at 50.0 µM); -5% in assay [2] (setting [7]); -5% in assay [2] (setting [8]); 7.55% in assay [2] (at 50.0 µM). Moreover, the growth inhibition in assay [3] (setting [7]) was -3%; in assay [3] (setting [8]) it was -1%; in assay [3] (at 50.0 µM), -2.1%; in assay [4] (setting [7]) it was -3%; in assay [4] (setting [8]), -11%; in assay [4] (at 50.0 µM), 40.5%. Also, the growth inhibition in assay [5] (setting [7]) is -4%; in assay [5] (setting [8]), -2%; in assay [5] (at 50.0 µM), -18.2%; in assay [6] (setting [7]), -8%; in assay [6] (setting [8]), -5%; in assay [6] (at 50.0 µM) it was -16.5%.

As to `CSCCl`, the growth inhibition in assay [1] (setting [7]) is 3%; in assay [1] (setting [8]) it was 51%; in assay [1] (at 50.0 µM), 88.2% (active); in assay [2] (setting [7]), 3%; in assay [2] (setting [8]), 73% (active); in assay [2] (at 50.0 µM), 94.5% (active). For the same molecule, the growth inhibition in assay [3] (setting [7]) is 4%; in assay [3] (setting [8]), 86% (active); in assay [3] (at 50.0 µM) it was 90% (active); in assay [4] (setting [7]) it was 11%; in assay [4] (setting [8]), 97% (active); in assay [4] (at 50.0 µM) it was 88.8% (active). Besides, the growth inhibition in assay [5] (setting [7]) is 0%; in assay [5] (setting [8]) it was 75% (active); in assay [5] (at 50.0 µM), 97.6% (active); in assay [6] (setting [7]) it was -6%; in assay [6] (setting [8]) it was 95% (active); in assay [6] (at 50.0 µM), 95% (active).

As to `CC/C(=C/c1ccc2c(c1)OCO2)[N+](=O)[O-]`, the growth inhibition in assay [1] (setting [7]) is 89% (active); in assay [1] (setting [8]), 99% (active); in assay [1] (at 50.0 µM) it was 99.3% (active); in assay [2] (setting [7]) it was 59%; in assay [2] (setting [8]) it was 99% (active); in assay [2] (at 50.0 µM) it was 99.8% (active). Further, the growth inhibition was 68% in assay [3] (setting [7]); 99% (active) in assay [3] (setting [8]); 99.7% (active) in assay [3] (at 50.0 µM); 28% in assay [4] (setting [7]); 100% (active) in assay [4] (setting [8]); 99.1% (active) in assay [4] (at 50.0 µM). For the same molecule, the growth inhibition in assay [5] (setting [7]) is 83% (active); in assay [5] (setting [8]), 99% (active); in assay [5] (at 50.0 µM) it was 98.5% (active); in assay [6] (setting [7]), 66%; in assay [6] (setting [8]) it was 99% (active); in assay [6] (at 50.0 µM) it was 99.4% (active).

Regarding `CC(=O)Oc1cccc2c1CC(C[Se]c1ccccc1)C(=O)O2` (configuration not stated), the growth inhibition in assay [1] (setting [7]) is 11%; in assay [1] (setting [8]), 40%; in assay [1] (at 50.0 µM), 69.9%; in assay [2] (setting [7]), 8%; in assay [2] (setting [8]), 35%; in assay [2] (at 50.0 µM), 35.5%. For the same molecule, the growth inhibition in assay [3] (setting [7]) is 11%; in assay [3] (setting [8]), 57%; in assay [3] (at 50.0 µM), 70.2% (active); in assay [4] (setting [7]), 3%; in assay [4] (setting [8]) it was 23%; in assay [4] (at 50.0 µM), 25.4%. The growth inhibition in assay [5] (setting [7]) is -7%; in assay [5] (setting [8]), 38%; in assay [5] (at 50.0 µM) it was 35%; in assay [6] (setting [7]), 11%; in assay [6] (setting [8]), 66%; in assay [6] (at 50.0 µM) it was 74.2% (active).

Regarding `CCC[CH2][Sn]1([CH2]CCC)[O]C(=O)C(C(C)C)N=Cc2ccccc2[O]1` (configuration not stated), the growth inhibition was 15% in assay [1] (setting [7]); 15% in assay [1] (setting [8]); 89.8% (active) in assay [1] (at 50.0 µM); 17% in assay [2] (setting [7]); 17% in assay [2] (setting [8]); 93% (active) in assay [2] (at 50.0 µM). The growth inhibition is 12% in assay [3] (setting [7]); 12% in assay [3] (setting [8]); 90.8% (active) in assay [3] (at 50.0 µM); 7% in assay [4] (setting [7]); 7% in assay [4] (setting [8]); 91.6% (active) in assay [4] (at 50.0 µM). For the same molecule, the growth inhibition in assay [5] (setting [7]) is -4%; in assay [5] (setting [8]), -4%; in assay [5] (at 50.0 µM) it was 90.8% (active); in assay [6] (setting [7]), -2%; in assay [6] (setting [8]) it was -2%; in assay [6] (at 50.0 µM), 88.5% (active).

`COc1ccc(NP(=S)(Nc2ccc(OC)cc2)c2ccccc2)cc1`: the growth inhibition in assay [1] (setting [7]) was 2%; in assay [1] (setting [8]), 54%; in assay [1] (at 50.0 µM) it was 55%; in assay [2] (setting [7]), -2%; in assay [2] (setting [8]), 57%; in assay [2] (at 50.0 µM), 58.1%. Further, the growth inhibition in assay [3] (setting [7]) is 6%; in assay [3] (setting [8]) it was 65%; in assay [3] (at 50.0 µM) it was 49.6%; in assay [4] (setting [7]), 3%; in assay [4] (setting [8]), 51%; in assay [4] (at 50.0 µM) it was 68.2%. The growth inhibition in assay [5] (setting [7]) was -1%; in assay [5] (setting [8]), 78% (active); in assay [5] (at 50.0 µM), 67.6%; in assay [6] (setting [7]) it was 5%; in assay [6] (setting [8]) it was 58%; in assay [6] (at 50.0 µM), 28.9%.

Take `CC(Cc1ccccc1)N(C)Cc1ccc(-c2ccccc2)o1` (configuration not stated): the growth inhibition in assay [1] (setting [7]) was 27%; in assay [1] (setting [8]), 91% (active); in assay [1] (at 50.0 µM), 31.2%; in assay [2] (setting [7]) it was 7%; in assay [2] (setting [8]) it was 75% (active); in assay [2] (at 50.0 µM) it was 34%. The growth inhibition in assay [3] (setting [7]) was 14%; in assay [3] (setting [8]), 94% (active); in assay [3] (at 50.0 µM), 63.6%; in assay [4] (setting [7]), 16%; in assay [4] (setting [8]), 88% (active); in assay [4] (at 50.0 µM) it was 14.6%. The growth inhibition was 6% in assay [5] (setting [7]); 96% (active) in assay [5] (setting [8]); 20.6% in assay [5] (at 50.0 µM); 12% in assay [6] (setting [7]); 91% (active) in assay [6] (setting [8]); 81.3% (active) in assay [6] (at 50.0 µM).

Take `FC(F)(F)c1cccc(CCl)c1`: the growth inhibition in assay [1] (setting [7]) was -1%; in assay [1] (setting [8]) it was 3%; in assay [1] (at 50.0 µM), 24.8%; in assay [2] (setting [7]), 0%; in assay [2] (setting [8]), 1%; in assay [2] (at 50.0 µM), -5.7%. The growth inhibition is -1% in assay [3] (setting [7]); 1% in assay [3] (setting [8]); -17.4% in assay [3] (at 50.0 µM); -5% in assay [4] (setting [7]); -6% in assay [4] (setting [8]); -20.2% in assay [4] (at 50.0 µM). Moreover, the growth inhibition was -3% in assay [5] (setting [7]); 7% in assay [5] (setting [8]); -8.25% in assay [5] (at 50.0 µM); -2% in assay [6] (setting [7]); 4% in assay [6] (setting [8]); 38.5% in assay [6] (at 50.0 µM).
